Source: ChEMBL document CHEMBL1157539, “Thousands of chemical starting points for antimalarial lead identification” (Nature, 2010)

System: Plasmodium falciparum
Assay: GSK_TCMDC: Inhibition of Plasmodium falciparum Dd2 in whole red blood cells, using parasite LDH activity as an index of growth. Test compounds present at 2uM
Type: functional

Row | Structure (SMILES) | Inhibition
1 | O=C(Nc1cccnc1)c1cn(-c2ccccc2)nc1-c1cccs1 | 61%
2 | O=c1ccc(CNc2nc(NCCc3ccccc3)nc3ccc(Cl)cc23)c[nH]1 | 16%
3 | CCCCCCCN1CCC(NC(=O)Nc2ccnc3ccc(OC)cc23)C(C(=O)OCC)C1.O=C(O)C(=O)O (stereo not given) | 73%
4 | COc1ccc(-c2nc3c4ccccc4c4ccc(I)cc4c3[nH]2)cc1 | 16%
5 | COc1ccc(CCNc2nc(SCc3ccccc3Cl)nc3ccccc23)cc1OC | 2%
6 | COc1ccc(NC(=O)CCNc2cc(C)nc(NCCOc3ccccc3)n2)cc1.O=C(O)C(F)(F)F | 2%
7 | C[C@@H]([C@@H](CCCc1ccc(Cl)cc1)C(=O)N[C@H](C(=O)Nc1cccnc1)C(C)(C)C)N(O)C=O | 99%
8 | Cc1cc(Nc2ccc3c(c2)CCC3)n2ncnc2n1 | 48%
9 | COCc1nc(N)nc(N)c1-c1ccc(Cl)c(Cl)c1 | 1%
10 | CCOC(=O)c1ccc(NC(=O)Nc2cccc(-c3cccc(-c4nc5ccccc5[nH]4)c3)c2)cc1 | 99%
11 | C=CCn1c(Sc2ccc(C#N)c([N+](=O)[O-])c2)nnc1-c1cccc(Cl)c1 | 54%
12 | c1ccc(CN2CCC(NCc3cccc(-c4cncc5ccccc45)c3)CC2)cc1 | 11%
13 | CCOc1c(OC)ccc2c1CCN(CCN1CCC(CNC(=O)c3ccc(-c4ccc(C(F)(F)F)cc4)cc3)CC1)C2 | 21%
14 | Cl.Nc1c2c(nc3ccc(NC(=O)c4ccc([N+](=O)[O-])cc4)cc13)CCCC2 | 72%
15 | CCCC(CCC)n1ccc2c3c(N)nc(N)nc3ccc21.Cl | 97%
